HP1b chromo inh: blocks HP1-beta chromodomain binding to methylated histone tails | AlphaScreen HP1-beta / biotin-H3K9me3 peptide binding | Potency, µM (top dose mostly 114 µM), inactives show at the top dose activity change, negative = inhibition, actives largely listed as inhibitors | 390,000 tested, 0.56% active | AID 540317; further: nearly all actives have a fitted effect of over 70% in size
Target sequence (P83916 whole entry, looked up): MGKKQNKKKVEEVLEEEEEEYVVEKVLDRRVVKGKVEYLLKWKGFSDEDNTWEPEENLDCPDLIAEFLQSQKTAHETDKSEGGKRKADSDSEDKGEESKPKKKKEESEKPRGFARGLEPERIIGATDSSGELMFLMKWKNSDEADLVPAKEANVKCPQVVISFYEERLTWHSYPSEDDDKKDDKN
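AlphaScreen: HP1-beta (50 nM) preformed 30 min with biotin-H3(1-18)K9me3 peptide (50 nM) in PBS pH 7.4, 0.01% Tween-20. Compound added for 30 min at RT, then streptavidin donor/nickel chelate acceptor beads (10 ug/mL) for 30 min.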
GLS inhibitor: blocks human kidney-isoform glutaminase activity | O94925 | Potency, µM (titrated, usually from 45.5 µM), without a hit: at the top dose activity change, negative = inhibition, most hits filed as inhibitors | GLS enzymatic activity, qHTS titration | 410,000 tested, 0.21% active | AID 624170; further: on the % scale 0 is the no-effect control and ±100 the full control effect
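Coupled fluorescence readout: glutamate oxidase/HRP/Amplex Red detect glutamate formed by hKGA from L-glutamine (1 mM solution added). Buffer 45 mM KH2PO4 pH 8.2, 0.02% Tween-20; reads at t0 and 30 min RT.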
BAZ2B block: blocks human BAZ2B; AID 504333; 360,000 tested, 4.4% active; Potency, µM (top dose mostly 114 µM), without a hit: at the top dose activity change, negative = inhibition, hits mostly inhibitors; Q9UIF8; AlphaScreen BAZ2B-H3K14Ac peptide displacement; further: on the % scale 0 is the no-effect control and ±100 the full control effect; nearly all actives have a fitted effect of over 60% in size
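Complex of BAZ2B and biotin-H3K14Ac (50 nM apiece) forms over 30 min at RT, then faces library compounds up to 110 uM for another 30 min; AlphaScreen beads added, 20 min dark incubation, luminescence read.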
G9a inh: G9a (human) methyltransferase inhibition; Q96KQ7; G9a H3K9 monomethylation, AlphaScreen, 2 h; Potency, µM (highest dose often 102 µM), inactives show at the highest dose activity, negative = inhibition, hits mostly inhibitors; 350,000 tested, 8.8% active; further: on the % scale 0 is the no-effect control and ±100 the full control effect; nearly all actives have a fitted effect of over 75% in size
Target sequence (Q96KQ7 913-1193 limits assumed): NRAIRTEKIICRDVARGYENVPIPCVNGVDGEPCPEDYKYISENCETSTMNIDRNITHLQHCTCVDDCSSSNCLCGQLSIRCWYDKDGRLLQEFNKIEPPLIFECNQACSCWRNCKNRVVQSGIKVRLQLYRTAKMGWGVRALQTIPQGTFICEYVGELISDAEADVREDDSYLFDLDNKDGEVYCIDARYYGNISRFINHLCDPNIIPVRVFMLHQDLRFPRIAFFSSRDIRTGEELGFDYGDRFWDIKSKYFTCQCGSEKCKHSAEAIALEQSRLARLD
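AlphaScreen read-out: biotin-H3K9 peptide (500 nM) methylation by 20 nM enzyme with 20 uM SAM, 2 h at room temperature after 15 min compound preincubation; anti-monomethyl H3K9 antibody plus donor/acceptor beads, 10 min dark.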
JMJD2A Tudor inh: JMJD2A Tudor domain (human) inhibition; AlphaScreen JMJD2A-Tudor / H3K4me3 peptide binding; Potency, µM (series often up to 114 µM), for inactives: at the highest dose activity change, negative = inhibition, hits mostly inhibitors; O75164; 390,000 tested, 4.4% active; further: on the % scale 0 is the no-effect control and ±100 the full control effect; nearly all actives have a fitted effect of over 50% in size
Active calls of the source: *; u = inconclusive; x = not tested or not shown; ! = not confirmed by another sample; [ ] = another dose, or the depositor's remark. Most compounds without a hit are left out; they make up all but 10% or so of the library. The call rests on the fitted dose curve; in most records, active means well fitted curve in the direction sought with a large enough effect; inconclusive means small, poorly fitted or top-dose-only effect, or another doubt; inactive means no such curve, though single readings can be large; an effect the other way counts as inactive or inconclusive. Potency means the concentration at half of the fitted maximal effect.

SMILES	HP1b chromo inh	GLS inhibitor	BAZ2B block	G9a inh	JMJD2A Tudor inh
CCOC(=O)C1CCCN(C(=O)c2ccc(-c3ccccc3)cc2)CC1 (configuration not stated)	x	0.5%	x	x	x
O=C(CC1CCCCC1)NC1CCCC1	43.1%	0.9%	11.9%	6.6%[2.33 µM]	4.4%
CCN(CCCNC(=O)CC1Oc2ccc(C)cc2NC1=O)Cc1ccccc1 (configuration not stated)	32.6%	1.0%	0.5%	50.1µM*	-15.0%
Nc1nonc1C(=O)N/N=C/c1ccc(-c2ccc(Cl)c(C(=O)O)c2)o1	13.7%	1.9%	79.4µM*	31.6µM*	-24.1%
CCOC(=O)c1cccc(NC(=O)c2ccc3c(Cl)c4c(nc3c2)CCC4)c1	13.7%	-14.6%	-32.5%	-18.7%[59 µM]	-7.9%
O=C(NCc1ccccc1)c1ccc(CSc2nc3cccnc3n2Cc2cccc(F)c2)cc1	29.6%	8.9%	-1.8%	-21.7%[59 µM]	-6.9%
O=C(CSc1nnc(-c2cccnc2)o1)Nc1ccc(Cl)cc1	28.9%	-0.7%	-9.8%	-17.7%	-8.4%
C=C(C)C(=O)Oc1ccc(N2C(=O)[C@@H]3C4C=CC(C4)[C@@H]3C2=O)cc1	-13.4%	0.1%	-14.0%	-4.3%[2.33 µM]	-2.7%
COc1ccc(NC(=S)NC2CCCCC2)cn1	17.9%	5.8%	x	5.5%	-17.9%
CCn1c(CNC(=O)c2cccs2)n[nH]c1=S	u	3.9%	9.0%	u	8.91µM*
CN1CC(=O)N(CC(=O)Nc2cccc3ccccc23)C1=O	30.7%	3.6%	x	x	-3.5%
CCOc1ccc2nc(SCC(=O)N(CCOC)c3c(N)n(Cc4ccccc4)c(=O)[nH]c3=O)[nH]c2c1	45.1%	-4.2%	-3.9%	10µM*	6.2%
FC(F)C(F)(F)Oc1cccc(-c2n[nH]c(=S)n2Cc2ccccc2)c1	-13.6%	-23.5%	-3.8%	2.7%[0.501 µM]	-34.8%
COc1ccc(Cn2ccnc2SCC(=O)Nc2ccccc2OC)cc1	-8.9%	-0.7%	u	44.7µM*	u
CC(C)CCN1NC2(CCCC(C)C2)NC1=S (configuration not stated)	34.4%	-2.0%	-17.1%	22.4µM*	-5.0%
Cc1cc(SCC(=O)c2ccc(O)c(O)c2)n2nc(C)c(-c3ccccc3)c2n1	4.0%	46.9%	u	11.2µM*	-19.1%[11.4 µM]
O=C(c1ccccc1)N1CCN(C2CCCCCC2)CC1	u	14.1%	56.2µM*	u	3.16µM*
CCS(=O)(=O)NCC(c1ccco1)N1CCN(c2ccc(F)cc2)CC1 (configuration not stated)	33.7%	15.6%	-20.3%	6.7%[59 µM]	-12.7%
O=C(Nc1cccc(S(=O)(=O)N2CCOCC2)c1)c1ccccn1	22.4%	0.9%	u	25.1µM*	-16.8%
O=C(NN1CCOCC1)c1cccc2ccccc12	1.6%	u	-4.4%	-10.4%	50.1µM*
O=C(N/N=C/c1cccc2ccccc12)c1cc(C2CC2)[nH]n1	35.9%	0.5%	-20.4%[57.1 µM]	12.5%	-13.0%
O=S(=O)(Nc1ccc(O)c(Sc2nc3ccccc3s2)c1)c1cccc2ccccc12	-11.2%	27.9%	-27.2%	44.7µM*	-35.5%
CC(=O)C(=Cc1ccc(C(=O)O)cc1)C(C)=O	51.3%	-10.3%	u	56.2µM*	-2.8%
COc1ccc(C2=NN(C(N)=S)C(c3ccco3)C2)cc1 (configuration not stated)	-15.9%	6.7%	u	22.4µM*	-35.6%
O=C1C=C(c2ccc(OC(F)(F)F)cc2)C[C@@H](c2ccc(Cl)cc2)C1	59.0%	0.9%	0.8%	-4.3%[2.33 µM]	23.2%
SMILES	HP1b chromo inh	GLS inhibitor	BAZ2B block	G9a inh	JMJD2A Tudor inh
Cc1cc(C)c2nc(SC(C)C(=O)NCC(=O)Nc3ccc(F)c(F)c3F)cc(C)c2c1 (configuration not stated)	9.4%	12.5%	6.0%	17.8µM*	-10.1%
O=C(O)/C=C/c1cn(Cc2ccccc2)nc1-c1cccnc1	29.5%	0.8%	-38.2%	x	-11.9%
Cc1cccc(NC(=O)CCN2CCN(c3ccccc3F)CC2)c1	45.4%	1.8%	4.5%	4.4%[59 µM]	-19.9%
Cc1ccccc1NC(=O)COC(=O)c1ccc(S(=O)(=O)N2CCCC2)cc1	34.6%	2.1%	-8.2%	-14.7%[12.7 µM]	10.8%
Cc1cc(NC(c2nnc(-c3ccccc3)o2)c2ccccc2F)ccc1Br (configuration not stated)	85.3%	13.0%	28.2%	18.0%[59 µM]	-6.8%
Cc1ccccc1Cn1cc(S(=O)(=O)c2ccc(Cl)cc2)c(=O)c2cc3c(cc21)OCO3	27.9%	-3.1%	-2.2%	1.2%[59 µM]	-21.2%
Cc1nc([N+](=O)[O-])c(Br)n1CC(=O)c1ccc(Cl)cc1	25.3%	-18.3%	-1.9%	50.1µM*	-24.2%
CCN(CC)CCn1c(NCc2cc(OC)ccc2OC)nc2ccccc21	4.6%	79.2%	-32.5%	u	50.1µM*
Clc1ccc(C(c2ccccc2)c2c[nH]c3ccccc23)s1 (configuration not stated)	28.3%	10.8%	-1.3%	9.1%[59 µM]	3.0%
CC1=C(C(=O)Nc2ccccc2)C(c2ccc(Cl)cc2)n2c(s/c(=C/c3cccc(OCC(=O)O)c3)c2=O)=N1 (configuration not stated)	u	-3.0%	56.2µM*	u	u
CCOC(=O)[C@]12CCC=C1N(Cc1cccc3ccccc13)C(=O)[C@H](CC(=O)NCCCOC)C2	x	-12.9%	x	x	x
O=c1c2ccccc2sn1-c1ccc(F)cc1	7.1%	10µM*	4.47µM*	2.2%[0.501 µM]	12.6µM*
Cc1cc(=O)[nH]c(SCC(=O)Nc2ccc(C(=O)O)cc2)n1	30.2%	-3.1%	u	-1.3%	-7.1%
COc1ccccc1C1=Nn2c(nnc2-c2ccccc2OC)SC1	x	x	x	x	-8.3%
O=C1C=CC(=O)c2c(O)c(N3CCN(CCO)CC3)c(Cl)c(O)c21	u	u	x	x	50.1µM*
O=C(Cc1ccccc1)NC(c1ccco1)c1c(O)ccc2ccccc12 (configuration not stated)	-3.0%	19.8%	u	50.1µM*	u
N#Cc1cnc2nc1NCCCCCCC2	x	-8.0%	x	x	x
NC(=S)N/N=C1\CC(n2nnn(-c3cccc(Cl)c3)c2=S)C2COC1O2 (configuration not stated)	-20.9%	u	u	39.8µM*	u
CC(C)(C)c1csc(NC(=O)Cn2c(=O)oc3ccccc32)n1	-27.5%	-12.5%	-20.4%	11.2µM*	6.2%
CCOC(=O)N1CCC(N2C(=O)c3ccc(C(=O)NCc4ccco4)cc3C2=O)CC1	3.0%	-2.7%	0.1%	70.8µM*	-15.3%
CC(=O)c1ccc(N2C(=O)Nc3ccccc3S2(=O)=O)cc1	33.8%	0.3%	-9.8%	-34.1%[59 µM]	-10.7%
C[C@@H]1CN([C@H](C)CO)C(=O)CCCn2nncc2CO[C@H]1CN(C)CC1CC1	x	6.4%	x	x	x
Cc1nc(-c2cccc(NC(=O)c3cccc(S(=O)(=O)N4CCCC4)c3)c2)cs1	36.7%	-0.5%	4.5%	10µM*	-11.1%
Cc1cc(C)nc(SCNC(=O)c2ccc(Cl)cc2)n1	41.2%	-20.0%	-9.7%	50.1µM*	u

Source: PubChem BioAssay (National Center for Advancing Translational Sciences (NCATS))
